The source of these data is PubChem BioAssay AID1671202 (University of Kansas High Throughput Screening Laboratory, 2021).

Molecules are shown by their SMILES. Where “and” joins values, the source holds several entries; their conditions need not be identical. Equal values may be shown once. The whole screen tested about 190,000 compounds, of which about 6,900 (3.6%) were called active. The full list was thinned out, with actives kept by preference. Unmarked numbers belong to inactive results. Cut-off read from the data, not from the text of the source: active = inhibition above about 50%; inactive = the rest.

In the test the target is Huntingtin (Homo sapiens) (UniProt P42858). Briefly: mutant huntingtin-calmodulin interaction inhibitors – biochemical, AlphaScreen, primary screen (AID 1671202).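 Note: 0% = both proteins with DMSO and 100% = one protein alone.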 As to conditions: AlphaScreen His-mHTT/GST-CaM binding, luminescence; at 15 µM, active compounds read high.
Sequence of Huntingtin (Homo sapiens) (P42858 whole entry, looked up, stated change not applied): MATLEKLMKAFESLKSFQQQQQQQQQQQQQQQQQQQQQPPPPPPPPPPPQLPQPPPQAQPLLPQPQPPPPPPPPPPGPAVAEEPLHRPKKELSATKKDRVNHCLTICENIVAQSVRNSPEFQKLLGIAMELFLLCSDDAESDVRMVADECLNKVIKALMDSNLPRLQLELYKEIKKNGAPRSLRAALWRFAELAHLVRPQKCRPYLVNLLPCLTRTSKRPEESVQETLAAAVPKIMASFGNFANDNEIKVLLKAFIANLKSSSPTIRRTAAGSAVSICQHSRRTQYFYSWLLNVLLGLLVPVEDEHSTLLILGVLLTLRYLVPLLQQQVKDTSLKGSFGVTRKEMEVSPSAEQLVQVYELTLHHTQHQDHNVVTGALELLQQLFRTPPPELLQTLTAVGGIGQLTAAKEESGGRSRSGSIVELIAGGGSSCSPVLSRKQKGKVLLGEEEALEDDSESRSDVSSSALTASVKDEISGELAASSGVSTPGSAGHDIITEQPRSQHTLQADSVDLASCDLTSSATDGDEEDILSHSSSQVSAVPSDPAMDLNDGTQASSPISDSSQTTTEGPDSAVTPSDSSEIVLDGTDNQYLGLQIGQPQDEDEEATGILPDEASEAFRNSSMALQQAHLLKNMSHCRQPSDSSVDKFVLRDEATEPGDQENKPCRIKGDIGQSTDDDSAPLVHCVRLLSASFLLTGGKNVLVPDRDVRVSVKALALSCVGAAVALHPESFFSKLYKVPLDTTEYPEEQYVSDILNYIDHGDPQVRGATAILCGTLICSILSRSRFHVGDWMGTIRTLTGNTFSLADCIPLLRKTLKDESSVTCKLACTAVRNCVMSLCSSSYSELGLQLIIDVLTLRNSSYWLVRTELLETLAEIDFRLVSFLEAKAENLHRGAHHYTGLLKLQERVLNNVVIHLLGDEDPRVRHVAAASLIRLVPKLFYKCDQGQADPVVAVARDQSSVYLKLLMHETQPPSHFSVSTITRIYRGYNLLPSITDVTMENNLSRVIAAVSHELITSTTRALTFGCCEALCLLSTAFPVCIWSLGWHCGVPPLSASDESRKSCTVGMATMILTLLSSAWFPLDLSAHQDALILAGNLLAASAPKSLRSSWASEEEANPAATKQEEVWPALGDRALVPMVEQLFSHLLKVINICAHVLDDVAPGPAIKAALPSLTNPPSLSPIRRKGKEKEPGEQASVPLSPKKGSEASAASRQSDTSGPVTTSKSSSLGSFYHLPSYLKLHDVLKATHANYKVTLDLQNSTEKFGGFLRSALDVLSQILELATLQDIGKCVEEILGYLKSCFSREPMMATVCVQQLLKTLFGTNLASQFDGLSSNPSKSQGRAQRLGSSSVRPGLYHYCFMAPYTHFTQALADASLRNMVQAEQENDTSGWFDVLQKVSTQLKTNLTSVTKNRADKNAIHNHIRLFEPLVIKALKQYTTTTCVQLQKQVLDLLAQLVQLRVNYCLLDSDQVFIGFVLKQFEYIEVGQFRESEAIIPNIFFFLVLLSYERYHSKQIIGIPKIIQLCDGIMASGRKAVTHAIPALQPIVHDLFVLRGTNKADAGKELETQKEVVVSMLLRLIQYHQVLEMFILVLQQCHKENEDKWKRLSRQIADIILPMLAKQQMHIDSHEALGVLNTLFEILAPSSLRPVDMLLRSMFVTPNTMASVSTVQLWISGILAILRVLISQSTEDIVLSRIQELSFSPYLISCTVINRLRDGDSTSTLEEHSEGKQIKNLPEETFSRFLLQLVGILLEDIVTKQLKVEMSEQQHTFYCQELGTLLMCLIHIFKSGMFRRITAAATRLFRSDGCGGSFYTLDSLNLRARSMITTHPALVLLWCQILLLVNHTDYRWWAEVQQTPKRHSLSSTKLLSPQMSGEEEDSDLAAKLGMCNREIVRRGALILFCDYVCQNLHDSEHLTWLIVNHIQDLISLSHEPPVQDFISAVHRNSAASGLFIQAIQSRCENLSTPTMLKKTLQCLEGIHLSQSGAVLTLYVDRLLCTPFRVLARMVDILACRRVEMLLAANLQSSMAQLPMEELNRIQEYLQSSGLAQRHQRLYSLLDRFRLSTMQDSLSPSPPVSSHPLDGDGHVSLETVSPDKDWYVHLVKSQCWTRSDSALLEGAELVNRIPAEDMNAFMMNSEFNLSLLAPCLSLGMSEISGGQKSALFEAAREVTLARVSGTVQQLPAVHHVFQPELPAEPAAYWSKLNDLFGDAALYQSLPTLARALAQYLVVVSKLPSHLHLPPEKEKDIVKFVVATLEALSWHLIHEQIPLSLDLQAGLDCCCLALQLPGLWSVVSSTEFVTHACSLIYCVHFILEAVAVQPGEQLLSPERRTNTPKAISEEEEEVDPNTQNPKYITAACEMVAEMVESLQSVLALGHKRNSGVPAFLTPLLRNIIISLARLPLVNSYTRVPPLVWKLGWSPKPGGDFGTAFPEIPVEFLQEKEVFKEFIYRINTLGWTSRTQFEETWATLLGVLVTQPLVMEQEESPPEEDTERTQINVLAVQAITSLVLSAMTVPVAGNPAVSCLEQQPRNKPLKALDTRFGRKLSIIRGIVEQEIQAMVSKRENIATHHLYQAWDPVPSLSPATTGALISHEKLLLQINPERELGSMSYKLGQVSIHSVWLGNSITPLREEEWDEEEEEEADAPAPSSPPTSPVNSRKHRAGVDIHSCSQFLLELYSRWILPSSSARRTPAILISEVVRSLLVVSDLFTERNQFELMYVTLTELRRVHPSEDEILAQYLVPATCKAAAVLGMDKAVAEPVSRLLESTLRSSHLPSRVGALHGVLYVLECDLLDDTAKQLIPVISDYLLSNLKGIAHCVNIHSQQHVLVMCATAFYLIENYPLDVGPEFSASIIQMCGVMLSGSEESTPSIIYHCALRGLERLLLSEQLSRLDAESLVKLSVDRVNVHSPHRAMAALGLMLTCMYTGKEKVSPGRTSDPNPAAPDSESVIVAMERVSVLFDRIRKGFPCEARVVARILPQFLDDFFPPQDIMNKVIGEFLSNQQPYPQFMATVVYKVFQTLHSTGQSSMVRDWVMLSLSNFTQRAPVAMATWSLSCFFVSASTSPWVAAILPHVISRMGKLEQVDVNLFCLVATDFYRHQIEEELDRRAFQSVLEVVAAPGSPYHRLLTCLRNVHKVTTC
As to `CC(=O)c1nc2sc(C)c(C)c2[nH]1`, the inhibition was -3.74%.
Under `CC(C)Cn1cc2c3c(cccc31)CN(C(=O)Nc1ccc(F)cc1)CC2` stands 0.25%; under `CCOc1ccccc1CN1CCC(C(=O)N2CCN(Cc3ccccc3)CC2)CC1`, 2.9%; under `COc1ccc(NC(=O)C[C@H]2C(=O)N(CCc3ccccc3)C[C@@H]2C)cc1`, -5.1%.
The figure for `Cc1cccc(NC(c2cccc(F)c2)c2ccc3ccc(C)nc3c2O)n1` (centres undefined) is 76% (active).
With `Cc1nnc2cc(N3CCN(Cc4ccc(C(C)C)cc4)CC3)cnn12`, the inhibition is 63.7% (active).
Turning to `COc1cc(NS(=O)(=O)c2ccc(Nc3nc(-c4cccnc4)cs3)cc2)nc(OC)n1`, the inhibition was 25.8%.
The figure for `COc1ccc(C2C=C(c3ccc(C)cc3)Nc3nnnn32)cc1` (centres undefined) is -16%.
Take `Cc1cc([N+](=O)[O-])nn1CCCC(=O)Nc1cc(Cl)ccc1O`: the inhibition was 2%.
Under `COc1ccccc1-c1nc(C2CCN(C(=O)c3cc4cc(Cl)ccc4[nH]3)CC2)no1` stands 80.8% (active); under `COc1ccc(C(=O)Oc2ccc3c(=O)c(Oc4ccccc4OC)coc3c2)cc1`, 0.8%; under `N#CCn1cccc1-c1nc(-c2ccncc2)no1`, 38.7%.
The figure for `CCC(CC)C(=O)Nc1ccc(Br)cc1F` is -9.3%; for `COc1cc(N)ccc1NS(=O)(=O)c1ccc(C)cc1` it is 10.8%; for `CCNc1nccc(N2CCC(CC(=O)NCc3cccc(Cl)c3)CC2)n1` it is 7.56%.
The figure for `COc1ccc(C(=O)NCCc2ccc(S(N)(=O)=O)cc2)cc1OC` is 9.3%; for `CCCC1c2cccn2CCN1C(=O)Nc1ccccc1C` (centres undefined) it is 6.33%; for `CCCN1CCn2cc(C(=O)NCc3cccc(OC)c3)nc2C1` it is 4.35%.
`O=C1NC(=O)/C(=C/c2ccc(-c3ccccc3[N+](=O)[O-])o2)S1`: the inhibition is 37%.
Under `O=C1c2ccccc2C(=O)c2c(NC3CCCCC3)cccc21` stands 73% (active); under `O=C(CSc1cccc2cccnc12)Nc1ccc(Br)cc1`, 3.8%; under `COc1ccc(C2=NN(C(=O)CN3CCN(C)CC3)C(c3ccccc3C)C2)cc1` (centres undefined), 42%.
Under `CC1CCCC(C)N1C(=O)c1cccc2c1-c1ccccc1C2=O` (centres undefined) stands -6% and 2.5%.
On to `Cc1c(NC(=O)c2cccc([N+](=O)[O-])c2C)cccc1-c1nc2ccccc2[nH]1`, for which the inhibition is 16%.
The figure for `O=C(c1cc(-c2ccccc2)n[nH]1)N1CCN(c2ncccn2)CC1` is -17.7%; for `O=C(NCc1ccncc1)C1CC(=O)N(Cc2ccccc2F)C1` (centres undefined) it is 3.4%; for `Cc1c(N=C2C=C(C(C)C)C(=O)C(C(C)C)=C2)c(=O)n(-c2ccccc2)n1C` it is 8%.
The figure for `Clc1ccccc1CN1CCc2nc(Nc3ccc4c(c3)OCO4)ncc2C1` is 87.4% (active); for `CC1CCCN(C(=O)c2ccc(-c3ccsc3)nc2)C1` (centres undefined) it is -3.7%.
The figure for `COc1ccc(C2=NC3(CCCCC3)N(CC(=O)Nc3ccc4c(c3)OCO4)C2=O)cc1` is 3.31%; for `CN(C)CCCn1c(-c2ccc(Cl)cc2)csc1=Nc1ccccc1` it is 89% (active); for `COc1ccccc1C(=O)N1CCCC2(C1)Nc1cccnc1NC2=NCc1ccccc1` (centres undefined) it is 1.03%.
Take `Cc1ccccc1CNC(=O)C1(C)CCCN(C(=O)c2cccc(Cl)c2)C1` (centres undefined): the inhibition was 19.4%.
The figure for `CCCCC(=O)Nc1c2c(nn1-c1ccc([N+](=O)[O-])cc1)CS(=O)(=O)C2` is -1%; for `COc1ccccc1N1CCN(C(=O)Cc2csc(Nc3nc(C)cc(C)n3)n2)CC1` it is 65% (active).
Under `Cc1ccc(C2=CC(c3ccc(C)cc3)n3nc(CCCO)nc3N2)cc1` (centres undefined) stands 24%; under `COc1cccc(Nc2nc(-c3ccc(Cl)cc3)cs2)c1`, 82.2% (active).
The figure for `O=C(N=c1sccn1CC(=O)N1CCCC1)c1ccccc1Cl` is 7%.
For `Cc1cccc2nnc(N3CCC(C(=O)Nc4ccc(Cl)cc4)CC3)n12`, the inhibition was 3.32%.
With `COc1ccc(C(=O)Nc2ccc(-n3nncc3-c3ccccc3)cc2)c(OC)c1`, the inhibition was 31%.
Under `Cc1cccc(N2CCC(C(=O)NCc3ccccc3F)C2=O)c1C` (centres undefined) stands -0.6%.
For the molecule `O=C(NCC1CCCO1)N1CCc2nc3cc(-c4ccccc4Cl)[nH]n3c(=O)c2C1` (centres undefined), the inhibition is 5.22%.
The figure for `Cc1cccc(-c2csc3c(=O)n(Cc4ccc(F)cc4)cnc23)c1` is -29.4%; for `Cc1ccc(NC(=O)C2CCc3sc(C(=O)N(C)C)cc3C2)cc1Cl` (centres undefined) it is 5.44%; for `CC1CCN(c2ccc(N)cc2)CC1` it is 79.6% (active).
Turning to `O=S(=O)(Nc1ccc(Cl)cc1F)c1c[nH]c2ncccc12`, the inhibition is 71.8% (active).
Under `Cc1ccccc1-c1noc(C2CCCN2C(=O)Nc2ccccc2Cl)n1` (centres undefined) stands -25.4%.
For `Cc1noc(-c2nn(C)c3c2CN(C(=O)Nc2cccc(C(F)(F)F)c2)CC3)n1`, the inhibition is 28.3%.
Under `Cn1cccc1C(=O)N1CCc2nc3cc(-c4ccccc4)[nH]n3c(=O)c2C1` stands 25.2%; under `COc1ccc(C(=O)N2CCC(c3nc(C(=O)N4CCSCC4)c(C)o3)CC2)cc1F`, 5.94%.
For the molecule `COc1ccc(-c2c(C)cc3oc(=O)cc(-c4ccccc4)c3c2C)cc1OC`, the inhibition is -2.2%.
As to `NNc1nc2sc3c(c2c(=O)n1Cc1ccccc1)CCCC3`, the inhibition is 79.8% (active).
In the case of `Oc1ccc(Nc2nc(-c3ccc(Cl)cc3Cl)nc3ccccc23)cc1`, the inhibition was 37.4%.
Under `CC(C)Nc1nc(-c2ccccc2O)nc2ccccc12` stands -13.2%; under `O=C(CSc1nccn1-c1ccccc1)Nc1ccccc1C(F)(F)F`, 18%; under `O=C(Nc1ccc2c(c1)OCCO2)N1CCCC1c1ccc(Cl)cc1` (centres undefined), 10.2%.
The figure for `CN1CCCN(C(=O)C2COC3(CCCCC3)N2C(=O)c2ccccc2)CC1` (centres undefined) is 1.3%; for `COc1cccc(C(=O)N2CCC(Oc3nc4c(C)ccc(C)c4s3)CC2)c1OC` it is 64.4% (active).
Under `CC(C)c1c(C2CCN(C(=O)c3cccc(F)c3)CC2)noc1N` stands -1.9%.
